Assay outcomes as filed in PubChem.
eIF4E-4G inh: eIF4E–eIF4G protein interaction inhibitors, primary screen, biochemical, uHTS, TR-FRET, eIF4GI fragment | Eukaryotic translation initiation factor 4E (Mus musculus) + Eukaryotic translation … | TR-FRET eIF4E-eIF4GI(517-606) binding, 2 h | inhibition, % at 21.7 µM | 0.37% of 220,000 active | AID 782, 2007;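 active means inhibition above about 30%, limit read from the data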;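 further: 0% = full FRET control wells and 100% = background wells lacking eIF4GI fragment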
PERK inhibitor: block of dimerizer-induced PERK translation repression, primary screen, PERK inhibitor project, CHO PERK-DD cells, SEAP luminescence, HTS; Eukaryotic translation initiation factor 2-alpha kinase 3 (Homo sapiens), Q9NZJ5; CHO PERK-DD fusion, SEAP luminescence translation reporter; inhibition, % at 5.6 µM; 0.17% of 220,000 active;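 active means inhibition above the mean inhibition of all tested compounds plus 3 SD, set separately per screening campaign, cut at about 2.9% in these data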;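 further: PERK kinase domain activated by AP20187 dimerizer at 100 nM; 0% = DMSO with dimerizer and 100% = rapamycin at 8.4 µM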
Target sequence (Q9NZJ5 whole entry, looked up, the tested form may be a part): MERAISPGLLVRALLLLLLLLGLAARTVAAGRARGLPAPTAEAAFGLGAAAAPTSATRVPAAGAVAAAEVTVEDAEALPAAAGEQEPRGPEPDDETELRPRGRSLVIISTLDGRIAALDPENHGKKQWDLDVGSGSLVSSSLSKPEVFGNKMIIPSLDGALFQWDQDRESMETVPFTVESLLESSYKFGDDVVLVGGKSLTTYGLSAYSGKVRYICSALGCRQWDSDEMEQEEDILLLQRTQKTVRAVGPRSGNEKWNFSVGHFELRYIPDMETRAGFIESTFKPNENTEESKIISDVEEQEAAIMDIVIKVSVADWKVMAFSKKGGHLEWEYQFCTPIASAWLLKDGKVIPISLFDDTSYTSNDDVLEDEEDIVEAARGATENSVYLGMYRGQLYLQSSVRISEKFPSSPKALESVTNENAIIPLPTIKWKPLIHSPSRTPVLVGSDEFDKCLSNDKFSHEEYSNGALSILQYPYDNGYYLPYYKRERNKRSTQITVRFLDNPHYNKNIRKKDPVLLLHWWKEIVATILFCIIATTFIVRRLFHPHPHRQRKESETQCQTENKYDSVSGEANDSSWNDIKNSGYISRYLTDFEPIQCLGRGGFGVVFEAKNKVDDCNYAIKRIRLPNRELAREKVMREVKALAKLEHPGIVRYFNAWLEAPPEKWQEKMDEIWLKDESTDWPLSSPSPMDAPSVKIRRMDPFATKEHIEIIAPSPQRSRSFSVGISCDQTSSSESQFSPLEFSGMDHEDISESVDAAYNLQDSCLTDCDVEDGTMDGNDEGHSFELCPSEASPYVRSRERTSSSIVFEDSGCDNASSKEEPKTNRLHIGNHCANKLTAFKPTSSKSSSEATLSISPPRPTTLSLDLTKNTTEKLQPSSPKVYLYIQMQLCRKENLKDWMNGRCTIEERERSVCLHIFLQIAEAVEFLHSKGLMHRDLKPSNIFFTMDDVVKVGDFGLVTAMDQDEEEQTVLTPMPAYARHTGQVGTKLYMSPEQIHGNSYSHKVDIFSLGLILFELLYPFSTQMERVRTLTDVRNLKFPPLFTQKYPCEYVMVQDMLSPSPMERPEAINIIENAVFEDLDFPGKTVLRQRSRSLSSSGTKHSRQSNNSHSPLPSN
EP2 modulator: EP2 receptor modulators, cAMP readout, primary screen, cell-based, HTRF cAMP, PGE2 stimulation | Prostaglandin E2 receptor EP2 subtype (Homo sapiens), P43116 | EP2-expressing cells, cAMP HTRF FRET, PGE2 co-stimulation | induction, % at 25 µM | 0.83% of 260,000 active | AID 940, 2007;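 active means compounds whose cAMP rise, as percent of the full-agonist control response, exceeds 60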;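 further: rat C6 glioma line stably carrying human EP2 under a CMV promoter; the protocol text gives 20 µM as final concentration; 100% = response of wells given 1 µM PGE2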
PGE2 EP2 inh: human EP2 receptor antagonists, primary screen, TR-FRET cAMP, C6 glioma cells. inhibition, % at 25 µM. 0.52% of 260,000 active. C6 glioma cells expressing human EP2; cells stimulated with saturating PGE2. Prostaglandin E2 receptor EP2 subtype (Homo sapiens), P43116;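 active means percent inhibition above 40 after rounding to a whole number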;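 further: rat C6 glioma host cells with rolipram phosphodiesterase inhibitor present; the protocol text gives 20 µM as final concentration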
Numbers without * were called inactive; · = no result given; + = active, no number. This is a sample that favours compounds with a hit; in the whole collection about 1.8% have one here.

SMILES | eIF4E-4G inh | PERK inhibitor | EP2 modulator | PGE2 EP2 inh
O=C1C=C(c2ccccc2)C(=O)N1Nc1ccccc1 | 3 | 0 | -42 | 84*
CCN1CCN(CCNC(=O)c2ccc3c(c2)N(Cc2ccc(F)cc2)C(=O)/C(=C/c2ccccc2)S3)CC1 | 37* | 0 | -44 | 21
CCCC(c1nnnn1Cc1ccco1)N(Cc1cc2cc(C)cc(C)c2[nH]c1=O)C1CCCC1 (centres undefined) | · | · | 34 | 4
O=S(=O)(Nc1ccccc1N1CCCCC1)c1cccs1 | 5 | 1 | 24 | 11
CCOC(=O)C(C)Sc1nc(-c2ccccc2)ccc1C#N (centres undefined) | · | · | 62* | 6
COc1ccc(C=C2C(=O)N(C)C(=O)N(C)C2=O)cc1Br | · | · | -30 | 6
COc1nccnc1NS(=O)(=O)c1ccc(NC(=S)NC(=O)/C=C/c2ccc(F)cc2)cc1 | 1 | 1 | -64 | 66*
O=C1CSC(=S)N1/N=C/c1ccc(O)c(O)c1O | 84* | 0 | -32 | 5
CCN1CC(=O)Nc2cc(S(=O)(=O)N3CCOCC3)ccc21 | 3 | 3.7* | 14 | 3
O=C1OCC/C1=C\OCCCO/C=C1\CCOC1=O | 86* | 1 | -1 | 10
COc1cccc(C(=O)NCCc2nc(-c3cccnc3)n[nH]2)c1 | · | · | -20 | 5
Cc1cc(C)c(-n2cccn2)c(CN(CCCn2ccnc2)Cc2ccccc2F)c1 | · | · | 44 | 2
CCS(=O)(=O)N1CC=C[C@H]1C(=O)NCCc1ccccc1 | · | · | -12 | 7
CC[n+]1c(/C=C2\Sc3ccccc3N2C)ccc2cccc(C)c21 | 6 | 0 | -28 | 107*
O=C(CCc1cc(Cl)no1)N1CCCC(c2noc(-c3ccccn3)n2)C1 (centres undefined) | · | · | -22 | 10
Cc1cc(OCc2nc(N)nc(N)c2-c2ccc(Cl)c(Cl)c2)ccc1[N+](=O)[O-] | · | · | -35 | 68*
S=c1nc(-c2cc(Cl)ccc2Cl)[nH][nH]1 | 2 | 0 | 58 | 41*
COc1ccc(S(=O)(=O)N2CCCC(C(=O)NC(C)(C)C)C2)cc1 (centres undefined) | · | · | -4 | 3
O=C(N/N=C/c1cn(-c2cccs2)nc1-c1ccccc1)c1ccc(O)cc1 | 2 | -1 | -38 | 42*
Cc1ccc(S(=O)(=O)Nc2c(C)n(C)n(-c3ccccc3)c2=O)cc1C(=O)NCc1ccccn1 | 84* | 2 | 3 | 5
COC(=O)c1sccc1NC(=O)c1ccc(OC)cc1OC | -18 | 0 | 41 | 4
CCCCOCCCn1c(-c2ccco2)nc2nc3ccccc3nc21 | 54* | -2 | 53 | 11
C=CCn1c2cc(C)sc2c2cnn(CC(=O)N3CCc4ccccc43)c(=O)c21 | · | · | -126 | ·
O=C(O)CC1NC(=S)N(c2ccccc2)C1=O (centres undefined) | -1 | 1 | 31 | 6
O=C(O)c1cccc(-n2cccc2/C=C2/NC(=O)N(c3ccc(Cl)cc3)C2=O)c1 | 71* | 1 | 21 | 13
SMILES | eIF4E-4G inh | PERK inhibitor | EP2 modulator | PGE2 EP2 inh
Cc1cc2ccccc2nc1SCC(=O)NC(C)(C)C | · | · | 87* | 7
Cc1ccc(CN(CCCN2CCOCC2)Cc2sccc2C)cc1 | · | · | -17 | 5
Cc1nn(-c2ccc(S(=O)(=O)O)cc2)c(O)c1N=Nc1ccc(-c2ccc(N=Nc3ccc4c(S(=O)(=O)O)cc(S(=O)(=O)O)c(N)c4c3O)c(O)c2)cc1O.[Cu].[Cu] | · | · | 21 | 54*
C/C(=N\NC(=O)c1ccco1)c1ccc(NC(=O)c2ccccc2)cc1 | -3 | 1 | -25 | 5
O=C(c1nccs1)C1CCN(C(=O)Cc2ccccc2Cl)CC1 | · | · | -32 | ·
COc1cc(NS(=O)(=O)c2ccc(NC(=S)NC(=O)c3ccc(F)cc3)cc2)nc(OC)n1 | · | · | -128 | 59*
COc1ccc(Cn2nnnc2C(c2cc3cccc(C)c3[nH]c2=O)N2CCCCC2)cc1 (centres undefined) | · | · | -25 | 10
CC[C@H](C)C(=O)O[C@H]1CCC=C2C=C[C@H](C)[C@H](CC[C@@H]3C[C@@H](O)CC(=O)O3)[C@H]21 | 6 | 1 | 34 | 6
COc1ccc(-c2nn(CC(=O)N(C)C)c(=O)o2)c2ccccc12 | · | · | -52 | ·
CCC(=O)NC1=C(Cl)C(=O)C(NC(=O)CC)=C(Cl)C1=O | 8 | -1 | -49 | 117*
CCC(C)NS(=O)(=O)c1ccc(OCC(=O)NCc2ccccn2)cc1 (centres undefined) | 2 | 3.2* | 14 | 22
COc1ccc(C2(NCc3ccc(OCC(=O)N4CCOCC4)cc3)CCCC2)cc1 | · | · | -59 | 4
COc1ccc(C(C)=O)cc1CSc1nc2ccccc2c(=O)n1-c1ccccc1 | 5 | -1 | 64* | 7
Cc1cc2nc3ccc(=[N+](C)C)cc-3sc2cc1N | -40 | 2 | -413 | +
CCN(CC)CCNc1nc2c(c(=O)n(C)c(=O)n2C)n1CCc1ccccc1 | · | · | -27 | 15
CCS(=O)(=O)N1CCC(C(=O)NCc2ccc(F)cc2)CC1 | 4 | 3.4* | -4 | 6
O=C(COc1ccc2nsnc2c1)Nc1cnn(Cc2ccc(F)cc2)c1 | · | · | -21 | 8
O=C(NN1C(=O)/C(=C/C=C/c2ccco2)SC1=S)c1ccccc1O | 36* | 1 | -17 | 25
CCCCC1=CC2=CC(=O)C(C)(OC(=O)CC)C(=O)C2=CN1c1ccccc1 (centres undefined) | 71* | · | 6 | 4
Cc1sc2nc(C3CC3)nc(SCC(=O)Nc3ccc(N(C)C)cc3)c2c1C | · | · | 65* | 16
O=C(NC1CCCCC1)c1ccccc1NS(=O)(=O)c1cccs1 | · | · | 1 | 3
CCN(CC)S(=O)(=O)c1ccc(-c2nnc(SCc3nnc(-c4ccccc4)o3)o2)cc1 | -21 | 0 | 26 | 105*
S=c1[nH]c(-c2ccccc2)cn1/N=C/c1ccc(Br)cc1 | -3 | -1 | -80 | 3
Nc1ccc(NC(=O)CN2CCCCC2)cc1 | · | · | 3 | 14
CC(C)c1nnc(SCC(=O)N2CCCc3ccccc32)n1C | · | · | -27 | 6
CCOc1cc(C(=O)Nc2ccc3c4c(cccc24)C(=O)N3CC)cc(OCC)c1OCC | 59* | -1 | 12 | 12
COc1ccc2[nH]c3c(NCCC4=CCCCC4)ncnc3c2c1 | 6 | 2 | -71 | 75*
CCOCCCNC(=O)/C=C1\Sc2ccccc2N(Cc2ccccc2F)C1=O | -2 | 0 | 29 | 6
CC(=O)NC1(c2ccccc2)CCN(C(C)=O)CC1 | · | · | -11 | 21
CN1CC(=O)N(CC(=O)N2CCCCCC2)c2ccccc2C1=O | · | · | -38 | 11
